# In all, about 48,000 compounds went through this assay and about 13,000 (27%) showed an effect of 50% or more. The list shows a part of the results.
# Tested on: Wolbachia pipientis
# Experiment: Anti-Wolbachia Cell-Based Screen
# Assay type: functional
# Parameters: scale not given: in the data most compounds retested in dose-response had high values
# Settings: 5 µM
row,SMILES,Percent Effect
1,COCc1cncc2c1CCN(Cc1ccccn1)C2.O=C(O)C(F)(F)F.O=C(O)C(F)(F)F.O=C(O)C(F)(F)F,9.224%
2,Cc1cnc(N2CC[C@H]3[C@H](C[C@@H](CN(C)C)N3C)C2)nc1.O=C(O)C(F)(F)F.O=C(O)C(F)(F)F.O=C(O)C(F)(F)F,-11.75%
3,O=C(O)C(F)(F)F.O=C1[C@H]2CN(Cc3ccco3)C[C@H]2CN1c1cncnc1,5.677%
4,CCN1CCC2(COCc3cnc(NCC4CC4)nc32)C1.O=C(O)C(F)(F)F (stereo not drawn),-6.306%
5,CC(C)N(C)Cc1cncc2c1CCN(Cc1ccoc1)C2.Cl.Cl.Cl,91.96%
6,CCN1CCc2[nH]cnc2C12CCN(c1ccc(Cl)cn1)CC2,20.82%
7,CC(C)N1CCCC(Cc2nccnc2Cl)CC1 (stereo not drawn),83.32%
8,O=C(O)C(F)(F)F.O=C(O)C(F)(F)F.c1ccc(N2CCC3(COCCN(Cc4cccs4)C3)C2)nc1 (stereo not drawn),103.3%
9,CN(C)C(=O)[C@H]1C[C@H]2OCC[C@H]2N(Cc2ccccn2)C1,-23.53%
10,O=C(O)C(F)(F)F.O=C(O)C(F)(F)F.c1ccc(CO[C@H]2CC[C@H]3[C@H]2OCCN3Cc2nccs2)nc1,-10.71%
11,O=C(Cc1csc(-c2ccco2)n1)N1CCN(CCO)CC1,5.506%
12,O=C(O)C(F)(F)F.O=C(O)C(F)(F)F.O=C(O)C(F)(F)F.c1cncc(CN2CCN3C[C@H](Oc4cncnc4)C[C@H]3C2)c1,97.08%
13,Cc1ccccc1CNC(Cn1cncn1)c1ccccc1 (stereo not drawn),16.93%
14,CCc1nnc(CN(C)C(=O)CN2CC(c3ccccc3)CC2=O)o1 (stereo not drawn),5.104%
15,Cc1cccc(CN2CCN3C(=O)NC[C@H]3C2)n1,-6.805%
16,O=C(C1CC1)N1CCC2(CC1)CNCCO2,0.5147%
17,O=C(COc1ccc(F)cc1)N1CCCSCC1CN1CCOCC1 (stereo not drawn),-0.3394%
18,CCN1CCN(C(=O)COc2ccc(CN(C)S(C)(=O)=O)cc2)CC1,-1.123%
19,CC(Cn1cncn1)NCc1csc2c1CCCC2 (stereo not drawn),-14.34%
20,CC(C)(C)NC(=O)CNc1ccc(C#N)c(C(F)(F)F)c1,3.351%

row,SMILES,Percent Effect
1,NC1(c2nc(-c3cccs3)cc(=O)[nH]2)CCCCC1,-5.956%
2,CCS(=O)(=O)NC[C@]12COC[C@H]1CN(Cc1ccccn1)C2.O=C(O)C(F)(F)F.O=C(O)C(F)(F)F,3.316%
3,CC(C)[C@@H]1CN(C(=O)C2(c3ccccc3)CCN(C)CC2)C[C@H]1N(C)C,-1.656%
4,O=C(O)C(F)(F)F.c1cnc(N2CCOCC3(CN(Cc4cc[nH]n4)CCO3)C2)nc1 (stereo not drawn),10.86%
5,CO[C@H]1CCN(c2ncc(F)cn2)[C@@H]2CN(Cc3ccco3)C[C@H]12.O=C(O)C(F)(F)F.O=C(O)C(F)(F)F,23.38%
6,O=C(O)C(F)(F)F.O=C(O)C(F)(F)F.c1cncc(OC[C@]23COC[C@H]2CN(C2CCOCC2)C3)c1,108.8%
7,O=C(O)C(F)(F)F.O=C(O)C(F)(F)F.O=C1CC2(CCN(Cc3cccnc3)C2)CN1c1cncnc1 (stereo not drawn),-5.386%
8,Cc1cccc(CN2C[C@H]3CC[C@@H]2CN(Cc2[nH]cnc2C)C3)n1,-2.11%
9,Cc1ccc(N2C[C@@H]3OCCN(Cc4c(C)noc4C)[C@@H]3C2)nn1,99.73%
10,CNC(=O)[C@H]1C[C@@H]2CN(C(=O)c3ccc(C)nc3)C[C@@H]2N1C,-27.99%
11,Fc1cnc(N2CCO[C@H]3CN(CC4CCC4)C[C@H]32)nc1,-20.13%
12,Cn1cncc1CN1C[C@@H]2OCCN(c3ncccn3)[C@@H]2C1.O=C(O)C(F)(F)F,-0.0713%
13,CC(C)N1CCCC(Cc2nccnc2Cl)C1 (stereo not drawn),102.4%
14,CN(C)C(=O)c1ccc(-c2cccc3c2CCNC3)cc1,85.47%
15,CCS(=O)(=O)N1CCc2c(COC)cncc2C1,85.06%
16,CN1CCO[C@@H]2CN(S(=O)(=O)c3cccnc3)C[C@@H]2C1.O=C(O)C(F)(F)F.O=C(O)C(F)(F)F,131.4%
17,Cc1cc(C(F)(F)F)nc(N2CCN3CCCC3C2)n1 (stereo not drawn),105%
18,Cc1n[nH]c2c1C(c1ccc(O)c(Cl)c1)SCC(=O)N2 (stereo not drawn),5.211%
19,CC(C)(C)n1cc(C2=CCN(CCN3CCCCCC3)CC2)cn1,-14.66%
20,CCCN1CCN(C(=O)Cc2nc(-c3ccco3)oc2C)CC1,1.326%

row,SMILES,Percent Effect
1,CCN(CC)CCN1CCO[C@H]2[C@@H](OCc3ccncc3)CC[C@@H]21.O=C(O)C(F)(F)F.O=C(O)C(F)(F)F.O=C(O)C(F)(F)F,3.809%
2,CN1CCC2(CCN(C(=O)c3cccnc3)C2)C1 (stereo not drawn),103.3%
3,CN(Cc1nc2ccsc2c(=O)[nH]1)C[C@@H]1CCCN2CCCC[C@H]12,9.481%
4,Cc1cccc(CO[C@@H]2CC[C@H]3[C@H]2OCCN3Cc2nccs2)n1.O=C(O)C(F)(F)F.O=C(O)C(F)(F)F,-8.72%
5,CCS(=O)(=O)NC[C@]12COC[C@H]1CN(Cc1cccnc1)C2.O=C(O)C(F)(F)F.O=C(O)C(F)(F)F,-8.022%
6,O=C(COc1cccc(F)c1)N1C[C@@H](O)[C@H](N2CCOCC2)C1,106.1%
7,O=C(C1CCCC1)N1C[C@@H]2CCNC[C@@H]21,-32.69%
8,Cc1ccc(CN2CCC3(CC2)C(=O)N(C)c2ccccc23)s1.O=C(O)C(F)(F)F,-4.693%
9,CCN(CC)CCN1CCO[C@H]2[C@@H](OCc3ccccn3)CC[C@@H]21,-0.06843%
10,c1cnc(N2CCCC3(CCN(Cc4cccs4)C3)C2)nc1 (stereo not drawn),109.3%
11,O=C(O)C(F)(F)F.O=C(O)C(F)(F)F.c1cncc(OC[C@]23COC[C@H]2CN(C2CCC2)C3)c1,103%
12,COCCO[C@@H]1C[C@H]2CN(C(=O)c3cccnc3)CCN2C1,-1.303%
13,NC1(c2nc(-c3ccccc3)cc(=O)[nH]2)CCCCC1,-11.2%
14,COc1ccc(CC(=O)N2CCN(Cc3ccco3)C[C@@H]2C)cc1OC,120.6%
15,O=C(NCc1ccccn1)[C@]12COC[C@H]1CN(C1CCC1)C2.O=C(O)C(F)(F)F.O=C(O)C(F)(F)F,-13.49%
16,Cc1cc(N2CCCC2c2cccnc2)nc(C)n1 (stereo not drawn),-8.687%
17,Cc1n[nH]c2c1C(c1ccc3c(c1)OCO3)SCC(=O)N2 (stereo not drawn),118.8%
18,c1ccc(CN2C[C@@H]3OCCN(c4cccnc4)[C@@H]3C2)nc1,-16.65%

# — ChEMBL document CHEMBL3988442, “University of Dundee, Small-Polar-MMV Screening Library” (2021)
